The source made the active and inactive calls. The calls were made as follows: active = hit-call score of the fitted dose curve at least 0.9, where 1 is the maximum; inactive = score below 0.9.
Experiment: CCTE_Shafer_MEA_acute_per_network_burst_spike_number_std: CCTE's Neural Acute Assay for Standard Deviation of Number of Spikes in a Network Burst, Shafer Lab (AID 2284020);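 also: fitted for decrease in spike-number SD versus DMSO so actives lower it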
Method: CCTE_Shafer_MEA_acute assay is conducted using Axion Biosystems 48 well microelectrode array (MEA) plates and Maestro recording system. Each well of the MEA plate contains a grid of 16 microelectrodes embedded in the culture surface. Electrically active cells, such as neurons, can be cultured over the electrodes, and electrical activity in these cells can be recorded extracellularly. The spontaneous firing of neurons is captured from each electrode on a microsecond timescale providing both temporally and spatially precise data. […] The CCTE_Shafer_MEA_acute assay uses primary cultures of rat cortical neurons. As these cultures mature over time, neural networks develop functional activity and form cohesive networks in which electrical activity can be highly coordinated. Baseline 40-minute recordings are made on days post-plating 13 or 15, followed by a secondary 40-minute recording after chemical exposure.CCTE_Shafer_MEA_acute_per_network_burst_spike_number_std is a component of the CCTE_Shafer_MEA_acute assay. It measures the standard deviation of the number of spikes (action potential firings) in a network burst (temporally-clustered group of spikes across multiple electrodes) during a recording in a microelectrode array (MEA) using Axion Biosystems Maestro 768 channel amplifier with the AxIS adaptive spike detector. The recordings before and after chemical treatment are used to calculate a percent change in the standard deviation of the number of spikes in network bursts in each well.Data from the assay component CCTE_Shafer_MEA_acute_burst_spike_number_std was analyzed into 1 assay endpoint. This assay endpoint, CCTE_Shafer_MEA_acute_burst_spike_number_std, was analyzed in the negative analysis fitting direction relative to DMSO as the negative control and baseline of activity. Using a type of functional reporter, gain or loss-of-signal activity can be used to understand electrical activity.
Spontaneous activity in the cortical cultures was recorded using an Axion Biosystems Maestro 768 channel amplifier and Axion Integrated Studios (AxIS) v1.8 (or later) software. The amplifier recorded from all channels simultaneously (gain = 1200 x; sampling rate = 12.5 kHz/channel): raw signals were filtered with a Butterworth band-pass filter (300-5000 Hz), which filters out slower local field potentials leaving only fast potentials, i.e., "spikes", arising from extracellular currents associated with action potentials (Pine 2006; Wheeler and Nam 2011). On-line spike detection of filtered signals was conducted with the AxIS adaptive spike detector, using a threshold of 8x the root mean squared (rms) noise on each channel. Any electrodes with rms noise levels greater than 5 uV were grounded (e.g., no data were recorded). Once grounded, an electrode was grounded for the duration of the experiment. All recordings were conducted at 37 C. Wells were deemed usable if on the day of the exposure >/= 10 electrodes were active (defined as >/= 5 spikes/min). On DIV 13 or 15, a minimum of three wells from one cortical culture preparation were treated with each compound (0.03-40 uM). Prior to recording baseline activity, each mwMEA plate was placed in the Maestro at 37 C and allowed to sit for 20 min while firing rates stabilized. Baseline activity (40 min) was recorded before the addition of each compound. An additional 40 min of spontaneous activity was recorded in the presence of each compound. Changes in network parameters relative to baseline were assessed following compound treatment.

outcome, inactive:
O=C1CCCN1CCO
CCCCC(CC)COCC1CO1 (stereo unspecified)
CCO[Si](C)(OCC)OCC
Nc1ccc(N)c(Cl)c1
CCOC(=O)c1ccccc1C(=C1C=C(Br)C(=O)C(Br)=C1)c1cc(Br)c(O)c(Br)c1
CCCCC(CC)COC(=O)c1ccccc1O (stereo unspecified)
CO[Si](OC)(OC)c1ccccc1
CN1C(=O)N(C)C(O)C1O (stereo unspecified)
C=C[Si](OC(C)=O)(OC(C)=O)OC(C)=O
Nc1ncn([C@@H]2O[C@H](CO)[C@@H](O)[C@H]2O)c(=O)n1
O=C(c1ccc(O)cc1)c1ccc(O)cc1O

— PubChem BioAssay (EPA / NIEHS)
